Assay [1] can be described thus: Primary qHTS for Huh7 cytotoxicity: counterscreen for inhibitors of MERS-S pseudotyped particle cell entry (AID 1479147). The following applies: outcome: dose series up to 57.1 µM unless noted. In general terms: In qHTS, concentration-response curves come from the screen itself.
A short description of assay [2]: Primary qHTS for inhibitors of MERS-S pseudo-typed particle cell entry (AID 1479149). Further: nearly all actives have a fitted effect of over 60% in size. On activity change, negative = inhibition: on the % scale 0 is the no-effect control and ±100 the full control effect. The following applies: outcome: dose series up to 57.1 µM unless noted.
A short description of assay [3]: Primary qHTS for Vero E6 cytotoxicity: counterscreen for inhibitors of SARS-S pseudo-typed particle cell entry (AID 1479150). The settings on record: outcome: dose series up to 57.1 µM unless noted.
Assay [4] in a line: Cytotoxicity counterscreen for inhibitors of SARS-CoV-2 cell entry (AID 1645845). Further: nearly all actives have a fitted effect of over 50% in size. The following applies: outcome: dose series up to 57.1 µM unless noted. The gist of the method:
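48 h compound treatment (after 1 h preincubation), HEK293-ACE2 cells, 37 C/5% CO2; ATP luminescence endpoint; normalized to cell wells and media blanks.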

A short description of assay [5]: Primary qHTS to identify inhibitors of SARS-CoV-2 cell entry (AID 1645846). Further: nearly all actives have a fitted effect of over 45% in size. The settings on record: SARS-CoV-2 pseudovirus cell entry assay, luminescence; activity change, negative = inhibition: at 57.1 µM (top of the series) unless noted. A digest of the protocol:
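HEK293-ACE2 (Expi293F, stable hACE2), 1500 cells/well, o/n 37C; cpd 23 nL pin, 1 h; MLV-PP w/ SARS-CoV-2-S (Wuhan-Hu-1, Δ19 C-term); 48 h 37C; Bright-Glo luminescence; normalized vs S-PP and bald PP.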

The nature of assay [6]: KB-8-5-11 P-gp reporter qHTS against the NCATS DSHEA and TCM libraries (AID 1919977; active means well fitted curve in the direction sought with a large enough effect; an effect the other way counts as inactive or inconclusive; further: 0% is about no effect). The gist of the method:
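CellTiter-Glo luminescence after ~72 h exposure at 37C gave viability of KB-8-5-11 cells, the P-gp-overexpressing subline. Substances were titrated; colchicine was omitted from assay medium.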

A short description of assay [7]: Cell Viability - LYMP2-007 (AID 979; active means well fitted curve in the direction sought with a large enough effect; an effect the other way counts as inactive or inconclusive;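 further: potency means the concentration at half of the fitted maximal effect; cells exposed to compound for 24 h before reading; nearly all actives have a fitted effect of over 60% in size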). The gist of the method:
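Human lymphoblastoid LYMP2-007 cells (2500/well) preincubated 5 h at 37 C, then treated 24 h at 37 C in complete medium. Viability by CellTiter-Glo ATP luminescence after 30 min at room temperature; AC50 from Hill fits.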

Assay [8] deals with Estrogen receptor (Homo sapiens) (UniProt P03372). Kind of assay: qHTS assay for small molecule antagonists of estrogen receptor alpha signaling (AID 588513; active means well fitted curve in the direction sought with a large enough effect in the signal ratio, with a control signal flat, not every such curve was filed as active; the % refers to the signal ratio; further: on the % scale 0 is the no-effect control and ±100 the full control effect). A digest of the protocol: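 Beta-lactamase reporter, antagonist mode, HEK 293 GripTite cells; 0.5nM E2 stimulus, 18 h, 37 C; CCF4 dye 2 h RT; fluorescence. IC50 and efficacy from Hill fits, normalized to E2 and DMSO.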

The target of assay [9] is Glucocorticoid receptor (Homo sapiens) (UniProt P04150). As to the kind of experiment: qHTS assay for small molecule agonists of glucocorticoid receptor signaling (AID 588532; active means well fitted curve in the direction sought with a large enough effect in the signal ratio, with a control signal flat; the % refers to the signal ratio;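 further: 100% = dexamethasone at 0.1 µM and 0% = DMSO only wells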). The following applies: HeLa MMTV-bla, beta-lactamase ratio, agonist, 18 h; stronger effect = higher value; percent of dexamethasone control, DMSO zero. A digest of the protocol:
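Quantitative HTS using CellSensor MMTV-bla HeLa cells in charcoal/dextran-treated serum; compounds tested up to 92 uM. After 18 h at 37 C, CCF4 dye reported reporter induction.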

The target of assay [10] is Peroxisome proliferator-activated receptor delta (Homo sapiens) (UniProt Q03181). Kind of assay: qHTS assay for small molecule agonists of peroxisome proliferator-activated receptor delta signaling (AID 588534).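 Further: 0% = DMSO basal wells and 100% = positive control agonist at 10 µM.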 The gist of the method: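 Cells carrying a PPAR-delta beta-lactamase reporter were treated with compounds for 18 h at 37 °C in agonist mode. CCF4 fluorescence was read after 2 h; EC50 and efficacy from Hill fits.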

For assay [11], the target named is Peroxisome proliferator-activated receptor gamma (Homo sapiens) (UniProt P37231). Kind of assay: qHTS assay for small molecule antagonists of peroxisome proliferator-activated receptor gamma signaling (AID 588537; active means well fitted inhibition curve with a large enough effect in the signal ratio, with a control signal flat, not every such curve was filed as active; the % refers to the signal ratio;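 further: reporter cells co-stimulated with 50 nM rosiglitazone agonist during compound treatment; % of control where 0% means no effect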). A digest of the protocol: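 Antagonist mode, beta-lactamase reporter in HEK293; charcoal/dextran FBS 1%; 3000 cells/well, 37 C 6-6.5 h; cpd titration + rosiglitazone 50 nM final, 16 h 37 C; CCF4, 2 h RT; 460/530 nm; Hill fit → IC50, efficacy.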

Assay [12] concerns the target Thyroid hormone receptor beta (Homo sapiens) (UniProt P10828). Kind of assay: qHTS assay for small molecule antagonists of thyroid hormone receptor beta signaling (AID 588547; active means well fitted inhibition curve with a large enough effect in the signal ratio, with a control signal flat, not every such curve was filed as active; the % refers to the signal ratio;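 further: cells stimulated with 0.4 nM T3 agonist during compound exposure; on the % scale 0 is the no-effect control and ±100 the full control effect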). The settings on record: TR-UAS-bla HEK293, beta-lactamase ratio, antagonist mode, 18 h. The gist of the method:
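Inhibition of T3-driven (0.4nM final) beta-lactamase reporter activity was measured over 0.59 nM to 92 uM compound after 18 h at 37 C. The cells were GripTite HEK293 TR-UAS-bla in charcoal/dextran-stripped serum, with CCF4 ratio read-out and IC50 from Hill fits.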

Assay [13] can be described thus: qHTS assay for small molecule agonists of the antioxidant response element (ARE) signaling pathway (AID 651741; active means well fitted activation curve with a large enough effect in the signal ratio; the % refers to the signal ratio; further: potency means the concentration at half of the fitted maximal effect; on activation: % of control where 0% means no effect). The gist of the method:
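Quantitative HTS in HepG2 cells stably expressing an ARE-beta-lactamase reporter; 16 h compound exposure at 37 C, followed by 2 h room-temperature incubation with LiveBLAzer B/G FRET substrate and fluorescence measurement.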

Assay [14] is described as follows: qHTS assay for small molecule agonists of the antioxidant response element (ARE) signaling pathway measured by Nrf2-dependant transcriptional activity (AID 720636; active means well fitted curve in the direction sought with a large enough effect in the repeat runs; an effect the other way counts as inactive or inconclusive;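 further: HepG2 cells with an ARE-driven luciferase reporter; % of control where 0% means no effect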). A digest of the protocol:
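Nrf2-dependent transcription is measured in ARE-luc HepG2 cells: compound is applied for 16 hr at 37 C after a 6 hr attachment period, and luciferase activity is quantified by luminescence using ONE-Glo.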

Assay [15] deals with Glutathione peroxidase 1 (Homo sapiens) (UniProt P07203). Kind of assay: Primary qHTS Assay for Inhibitors of Recombinant Selenoprotein Glutathione Peroxidase 1 (GPX1) (AID 1845191; active means well fitted curve in the direction sought with a large enough effect; an effect the other way counts as inactive or inconclusive; further: on the % scale 0 is the no-effect control and ±100 the full control effect; nearly all actives have a fitted effect of over 65% in size). A digest of the protocol:
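10 nM GPX1 + cpd, 30 min RT; start w/ 1 mM GSH, 0.5 mM cumene hydroperoxide, 0.5 mM NADPH, 100 nM GR, 0.01% BSA; buffer 50 mM Tris-HCl pH 7.5, 2 mM EDTA, 150 mM NaCl; Fl 340/450, 0 & 15 min.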

Assay [16] has as its target Phospholipid hydroperoxide glutathione peroxidase GPX4 (Homo sapiens) (UniProt P36969). Kind of assay: Primary qHTS Assay for Inhibitors of Recombinant Selenoprotein Glutathione Peroxidase 4 (GPX4) (AID 1845192; active means well fitted curve in the direction sought with a large enough effect; an effect the other way counts as inactive or inconclusive; further: on the % scale 0 is the no-effect control and ±100 the full control effect; nearly all actives have a fitted effect of over 65% in size). A digest of the protocol: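 NADPH consumption, followed by fluorescence at 340/450 nm between 0 and 15 min, reports GPX4 activity via coupled glutathione reductase (100 nM). Enzyme 200 nM was pre-exposed to compound 30 min; 0.5 mM cumene hydroperoxide and 1 mM GSH served as substrates.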

Where “and” joins values, the source holds several entries; their conditions need not be identical. Equal entries are not always repeated. Results filed as inconclusive are left out. Some compounds were tested as several samples or in several runs, with calls that do not always agree. Calls of active or inactive are those of the source. Unless noted, the call rests on the fitted dose curve.

Data on 8 compounds can be found in PubChem BioAssay (NCATS).

Chain of Peroxisome proliferator-activated receptor delta (Homo sapiens) (Q03181 whole entry, looked up): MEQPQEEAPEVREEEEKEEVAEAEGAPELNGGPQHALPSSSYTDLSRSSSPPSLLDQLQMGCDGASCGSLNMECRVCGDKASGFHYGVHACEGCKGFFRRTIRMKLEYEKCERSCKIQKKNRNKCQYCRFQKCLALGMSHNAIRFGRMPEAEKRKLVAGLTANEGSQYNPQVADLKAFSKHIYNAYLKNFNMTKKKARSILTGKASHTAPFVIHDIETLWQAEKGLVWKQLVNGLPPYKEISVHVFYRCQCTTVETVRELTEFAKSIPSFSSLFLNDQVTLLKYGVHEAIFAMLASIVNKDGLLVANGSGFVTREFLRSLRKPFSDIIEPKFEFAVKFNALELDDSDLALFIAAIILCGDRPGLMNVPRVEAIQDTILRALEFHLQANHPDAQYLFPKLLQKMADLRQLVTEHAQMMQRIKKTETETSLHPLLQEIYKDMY
Chain of Thyroid hormone receptor beta (Homo sapiens) (P10828 whole entry, looked up): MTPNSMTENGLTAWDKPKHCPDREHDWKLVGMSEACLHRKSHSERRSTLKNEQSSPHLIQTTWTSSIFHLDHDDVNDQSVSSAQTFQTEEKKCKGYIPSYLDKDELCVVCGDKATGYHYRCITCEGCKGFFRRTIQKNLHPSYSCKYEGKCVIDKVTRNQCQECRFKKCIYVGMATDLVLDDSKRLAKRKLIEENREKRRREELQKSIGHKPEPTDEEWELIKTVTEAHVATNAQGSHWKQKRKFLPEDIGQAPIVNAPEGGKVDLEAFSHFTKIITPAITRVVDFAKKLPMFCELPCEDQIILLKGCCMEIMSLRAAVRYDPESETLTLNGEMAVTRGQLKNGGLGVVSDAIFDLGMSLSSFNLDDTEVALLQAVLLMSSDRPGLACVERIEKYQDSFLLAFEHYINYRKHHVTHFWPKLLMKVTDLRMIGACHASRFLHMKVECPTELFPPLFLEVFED
Chain of Estrogen receptor (Homo sapiens) (P03372 whole entry, looked up): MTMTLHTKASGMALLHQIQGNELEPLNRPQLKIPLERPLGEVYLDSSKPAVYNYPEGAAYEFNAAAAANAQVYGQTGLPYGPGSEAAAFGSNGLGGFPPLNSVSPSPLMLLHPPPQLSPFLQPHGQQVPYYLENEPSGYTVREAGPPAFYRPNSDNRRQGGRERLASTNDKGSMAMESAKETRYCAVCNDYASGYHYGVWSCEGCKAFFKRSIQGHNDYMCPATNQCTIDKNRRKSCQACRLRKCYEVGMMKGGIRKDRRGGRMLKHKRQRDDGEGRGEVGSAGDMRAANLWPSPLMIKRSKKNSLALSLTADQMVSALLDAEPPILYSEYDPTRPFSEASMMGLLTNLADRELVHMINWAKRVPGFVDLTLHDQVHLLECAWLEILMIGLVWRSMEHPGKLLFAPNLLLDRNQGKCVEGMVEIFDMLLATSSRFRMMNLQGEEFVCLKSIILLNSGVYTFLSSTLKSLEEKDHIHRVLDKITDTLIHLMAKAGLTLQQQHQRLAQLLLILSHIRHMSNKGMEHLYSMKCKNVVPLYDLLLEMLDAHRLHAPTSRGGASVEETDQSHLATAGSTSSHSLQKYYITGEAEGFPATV
Chain of Glucocorticoid receptor (Homo sapiens) (P04150 whole entry, looked up): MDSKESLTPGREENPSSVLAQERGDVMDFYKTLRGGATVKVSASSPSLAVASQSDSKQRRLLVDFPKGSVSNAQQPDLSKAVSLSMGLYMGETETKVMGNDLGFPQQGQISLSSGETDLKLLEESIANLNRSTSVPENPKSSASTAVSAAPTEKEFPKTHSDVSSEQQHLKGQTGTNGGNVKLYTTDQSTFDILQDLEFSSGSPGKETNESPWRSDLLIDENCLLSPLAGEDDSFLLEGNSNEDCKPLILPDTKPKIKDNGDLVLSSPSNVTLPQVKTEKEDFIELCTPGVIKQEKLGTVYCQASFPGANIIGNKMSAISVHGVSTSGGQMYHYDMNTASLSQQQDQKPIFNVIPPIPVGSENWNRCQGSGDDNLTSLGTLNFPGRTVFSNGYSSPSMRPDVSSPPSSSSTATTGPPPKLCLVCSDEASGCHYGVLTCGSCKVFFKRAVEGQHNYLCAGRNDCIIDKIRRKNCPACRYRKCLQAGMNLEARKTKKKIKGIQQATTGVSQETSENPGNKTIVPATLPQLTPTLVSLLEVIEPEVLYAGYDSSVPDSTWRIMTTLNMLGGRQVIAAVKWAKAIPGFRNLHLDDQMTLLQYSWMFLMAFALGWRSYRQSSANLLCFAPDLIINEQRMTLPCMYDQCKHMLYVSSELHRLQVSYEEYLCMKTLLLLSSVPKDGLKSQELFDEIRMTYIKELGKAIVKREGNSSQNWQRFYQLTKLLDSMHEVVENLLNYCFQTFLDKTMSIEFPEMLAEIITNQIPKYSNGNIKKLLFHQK
Chain of Peroxisome proliferator-activated receptor gamma (Homo sapiens) (P37231 whole entry, looked up): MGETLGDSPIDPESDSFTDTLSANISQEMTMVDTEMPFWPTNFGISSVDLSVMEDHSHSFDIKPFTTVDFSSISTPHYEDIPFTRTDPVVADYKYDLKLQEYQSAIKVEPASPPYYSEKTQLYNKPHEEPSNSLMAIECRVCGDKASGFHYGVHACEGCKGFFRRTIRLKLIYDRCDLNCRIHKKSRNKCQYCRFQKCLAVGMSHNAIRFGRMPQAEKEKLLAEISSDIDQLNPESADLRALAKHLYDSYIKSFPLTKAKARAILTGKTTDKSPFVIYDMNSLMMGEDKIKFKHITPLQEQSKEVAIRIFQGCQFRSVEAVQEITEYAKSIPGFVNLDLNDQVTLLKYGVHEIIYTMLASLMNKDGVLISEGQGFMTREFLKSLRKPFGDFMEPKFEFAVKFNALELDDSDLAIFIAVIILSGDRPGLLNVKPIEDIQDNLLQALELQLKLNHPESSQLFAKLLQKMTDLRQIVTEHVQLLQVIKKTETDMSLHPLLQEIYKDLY
Chain of Glutathione peroxidase 1 (Homo sapiens) (P07203 whole entry, looked up): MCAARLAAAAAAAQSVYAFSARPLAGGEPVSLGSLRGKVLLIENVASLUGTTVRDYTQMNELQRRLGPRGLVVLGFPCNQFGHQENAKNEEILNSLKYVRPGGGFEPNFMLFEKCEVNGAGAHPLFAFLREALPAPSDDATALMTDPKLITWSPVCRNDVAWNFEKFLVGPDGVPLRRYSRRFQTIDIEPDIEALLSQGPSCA
Chain of Phospholipid hydroperoxide glutathione peroxidase GPX4 (Homo sapiens) (P36969 whole entry, looked up): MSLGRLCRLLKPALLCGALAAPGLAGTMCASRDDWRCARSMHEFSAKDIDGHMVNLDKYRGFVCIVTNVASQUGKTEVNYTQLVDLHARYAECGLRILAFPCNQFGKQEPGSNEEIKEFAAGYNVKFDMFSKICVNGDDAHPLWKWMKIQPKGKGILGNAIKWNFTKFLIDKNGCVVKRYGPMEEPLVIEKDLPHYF

In the case of `CCCCC/C=C/C/C=C/CCCCCCCC(=O)O`, the Potency entry in [1], in assay [2], in [3], in assay [4] and in assay [6] was “inactive” throughout. Further, the activity change, negative = inhibition in assay [5] was -0.957%.
As to `Cc1nccn1CCC(C(N)=O)(c1ccccc1)c1ccccc1`, the Potency entry in assay [1], in [2], in [3] and in assay [4] was “inactive” each time. For the same compound, in assay [5], the activity change, negative = inhibition was -25.4%.
Consider `CCCOc1cc(N)ccc1C(=O)OCCN(CC)CC`, for which the Potency entry in assay [1], in assay [2], in [3] and in assay [4] was “inactive” each time. Moreover, the activity change, negative = inhibition in assay [5] is -10.9%.
Regarding `O=C(O)CC(O)(CC(=O)O)C(=O)O`, the Potency in [7] is 50.1 µM (active); in [13], “inactive and 54.5 µM (active)”. Moreover, the Potency result in [8], in [11], in assay [1], in assay [2], in assay [3] and in [4] was “inactive” each time. In [6], the Potency entry was “inactive”. Moreover, the activation in assay [9] is 1.56% (inactive). Also, the compound was classed as inactive in assay [10] and in assay [14]. Also, the activity change % (negative = inhibition) in assay [12] is -10.8% (inactive) and 10.6% (inactive). Further, the activity change, negative = inhibition in assay [5] was -17.5%.
With `CCCCCCCCCCCCCCCCCC(=O)OCCO`, the Potency entry in [1], in assay [2], in [3] and in assay [4] was “inactive” in each case. Moreover, the activity change, negative = inhibition in assay [5] was -12.3%.
For `CC(C)N[C@@H]1CCn2c(=O)[nH]c3cccc(c32)[C@H]1O`, the Potency result in [1], in assay [2], in [3], in [4], in assay [5] and in assay [15] was “inactive” throughout. In addition, in [16], the Potency result was “inactive”.
For `CN1CCN(C2=Nc3ccccc3Cc3ccccc32)CC1`, the Potency result in assay [1], in [2], in [3] and in assay [4] was “inactive” throughout. Moreover, the activity change, negative = inhibition in assay [5] was -23.9%.
For the compound `CCC(=O)O[C@@H]1[C@@H](C)O[C@@H](O[C@H]2[C@H](N(C)C)[C@@H](O)[C@H](O[C@H]3[C@@H](CC=O)C[C@@H](C)[C@@H](OC(C)=O)/C=C/C=C/C[C@@H](C)OC(=O)C[C@@H](OC(=O)CC)[C@@H]3OC)O[C@@H]2C)C[C@]1(C)OC(C)=O`, the Potency result in assay [1], in [2], in assay [3] and in [4] was “inactive” each time. Besides, in assay [5], the activity change, negative = inhibition was -16.2%.
